Assay outcomes: PubChem, National Center for Advancing Translational Sciences (NCATS)
FLuc counter – qHTS profiling assay for firefly luciferase inhibitor/activator using purifed enzyme and Km concentrations of substrates (counterscreen for miR-21 project); Potency, µM (series often up to 57.5 µM), most hits filed as inhibitors; 360,000 tested, 6.9% active; Luciferin 4-monooxygenase (Photinus pyralis), P08659; purified FLuc, Km substrates, luminescence inhibition; AID 588342, 2011; also: nearly all actives have a fitted effect of over 55% in size
Target sequence (P08659 whole entry, looked up): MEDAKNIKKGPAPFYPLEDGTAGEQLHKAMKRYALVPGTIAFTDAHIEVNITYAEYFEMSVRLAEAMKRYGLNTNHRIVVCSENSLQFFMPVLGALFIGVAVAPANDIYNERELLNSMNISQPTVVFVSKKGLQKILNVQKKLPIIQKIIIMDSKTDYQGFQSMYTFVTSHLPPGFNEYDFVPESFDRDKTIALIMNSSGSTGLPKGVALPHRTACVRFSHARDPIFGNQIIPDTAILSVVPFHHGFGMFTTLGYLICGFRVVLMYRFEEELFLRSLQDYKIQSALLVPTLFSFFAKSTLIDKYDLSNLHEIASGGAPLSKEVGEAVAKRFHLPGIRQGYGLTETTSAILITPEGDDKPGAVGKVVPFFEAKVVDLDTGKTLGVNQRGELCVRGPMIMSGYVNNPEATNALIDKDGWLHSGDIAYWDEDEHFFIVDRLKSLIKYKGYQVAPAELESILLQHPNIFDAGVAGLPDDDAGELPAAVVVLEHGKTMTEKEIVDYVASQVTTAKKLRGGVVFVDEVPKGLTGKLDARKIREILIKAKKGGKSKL
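Purified P. pyralis luciferase, 10 nM final, with Km-level 10 uM D-luciferin and 10 uM ATP in 50 mM Tris acetate pH 7.5, 10 mM Mg acetate, 0.01% Tween-20, 0.05% BSA; 6-point qHTS titration about 60 µM downward; luminescence read.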
ELG1 genotox – qHTS screen for small molecules that induce genotoxicity in human embryonic kidney (HEK293T) cells expressing luciferase-tagged ELG1; HEK293T ELG1-luciferase reporter, luminescence, 16 h; Potency, µM (doses to about 46 µM), actives largely listed as activators; 330,000 tested, 1.3% active; also: nearly all actives have a fitted effect of over 60% in size
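Genotoxicity was scored as increased ELG1-luciferase reporter signal, measured by ONE-Glo luminescence (30 min, room temperature). Compound or vehicle exposure of the HEK293T reporter cells lasted 16 hr at 37°C.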
Rab9 promoter act – qHTS Assay for Rab9 Promoter Activators; Huh7 Rab9 promoter-luciferase reporter, luminescence, 24 h; Potency, µM (doses to about 9.22 µM), usual class: activators; 320,000 tested, 2.8% active; AID 485297, 2010; also: nearly all actives have a fitted effect of over 60% in size
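Rab9 promoter-driven luciferase in stably transfected Huh7 cells; 1500 cells/well rested 2 h, exposed to compound in DMSO for 24 h at 37 °C, 5% CO2. Luminescence read 10 min after adding luciferase reagent at ambient temperature.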
KinaseGlo FLuc – Counterscreen for Luciferase (Kinase-Glo TM) Inhibition | AID 1379, 2008 | Luciferin 4-monooxygenase (Photuris pensylvanica), Q27757 | Kinase-Glo luciferase, ATP luminescence, 8 min | 200,000 tested, 0.28% active | Potency, µM (top dose mostly 38.3 µM), actives largely listed as inhibitors; also: nearly all actives have a fitted effect of over 60% in size
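Kinase-Glo luciferase light output from ATP and luciferin was measured with 10 uM ATP, within the enzyme's linear range. Buffer: 50 mM imidazole pH 7.2, 50 mM KCl, 7 mM MgCl2, 0.01% Tween 20, 0.05% BSA; luminescence read after 8 min at ambient temperature.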
NPC1 prom act – qHTS Assay for NPC1 Promoter Activators; 320,000 tested, 2.4% active; AID 485313, 2010; Huh7 NPC1 promoter luciferase reporter, 24 h; Potency, µM (top dose mostly 9.22 µM), actives largely listed as activators; also: nearly all actives have a fitted effect of over 60% in size
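Quantitative HTS used a cell-based reporter: Huh7 cells stably bearing the NPC1 promoter upstream of luciferase were treated with compounds for 24 h, and promoter activation was read as luminescence.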
SMN2 splice up – qHTS Assay for Enhancers of SMN2 Splice Variant Expression. Potency, µM (doses to about 46.1 µM), hits mostly activators. 210,000 tested, 2.8% active. AID 1458, 2008. HEK293 SMN2-luciferase splicing reporter, luminescence, 30-36 h; also: nearly all actives have a fitted effect of over 55% in size
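qHTS luciferase splicing reporter: luminescence rises when SMN2 exon 7 is included in transfected HEK293 cells. Compound exposure lasted 30-36 h at 37C, with 4.5 mM final sodium butyrate as control, followed by a ONE-Glo read.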
A number is an active result; [ ] = another dose, or the depositor's remark. Most compounds without a hit are left out; they make up all but 7.4% or so of the library. Calls follow the shape of the dose curve; as a rule, active = well fitted curve in the direction sought with a large enough effect; inconclusive = small, poorly fitted or top-dose-only effect, or another doubt; inactive = no such curve, though single readings can be large; an effect the other way counts as inactive or inconclusive.

How did O=C1COc2ccc(C(=O)COC(=O)c3ccco3)cc2N1 do in these assays?
FLuc counter: 12µM; ELG1 genotox: inactive; Rab9 promoter act: inactive; NPC1 prom act: inactive

What do the screens show for `CS(=O)(=O)c1ccc2nc(NC(=O)C3CCCO3)sc2c1` (centres undefined)?
FLuc counter: inactive; ELG1 genotox: inactive; Rab9 promoter act: inactive; KinaseGlo FLuc: inactive; NPC1 prom act: inactive

How did Cc1cc(C(=O)CN2C(=O)NC3(CCCCC3)C2=O)c(C)n1Cc1ccco1 do in these assays?
FLuc counter: 7.57µM; ELG1 genotox: 6.51µM; Rab9 promoter act: 1.41µM; KinaseGlo FLuc: inactive; NPC1 prom act: 2.24µM; SMN2 splice up: 11.2µM

How did C=CCn1c2ccccc2c(=O)c2cc(C#CC[C@@H](C)O)ccc21 do in these assays?
FLuc counter: 2.1µM; ELG1 genotox: inconclusive; Rab9 promoter act: inconclusive; NPC1 prom act: 3.2µM

Results for O=[N+]([O-])c1ccccc1CSc1nc2ccccc2o1 ?
FLuc counter: 19µM; ELG1 genotox: inconclusive; Rab9 promoter act: inconclusive; KinaseGlo FLuc: inactive; NPC1 prom act: inconclusive; SMN2 splice up: 20µM

How did COc1ccc(C2c3c(-c4ccccc4)n[nH]c3C(=O)N2c2ccc(C(=O)O)cc2)c(OC)c1 (centres undefined) do in these assays?
FLuc counter: inconclusive; SMN2 splice up: inactive

How did COc1ccc(C)cc1-n1nnnc1SCC(=O)c1ccc2c(c1)OCCO2 do in these assays?
FLuc counter: 17µM; ELG1 genotox: inactive; Rab9 promoter act: inactive; KinaseGlo FLuc: inactive; NPC1 prom act: inactive; SMN2 splice up: inactive

How did N#Cc1ccsc1NC(=O)COC(=O)c1cc(Br)ccc1O do in these assays?
FLuc counter: 9.53µM; ELG1 genotox: inactive; Rab9 promoter act: inconclusive; NPC1 prom act: inactive

How did Cc1c(Cl)cccc1NC(=O)c1cc(-c2ccccc2O)n[nH]1 do in these assays?
FLuc counter: 21µM; ELG1 genotox: inconclusive; Rab9 promoter act: inconclusive; KinaseGlo FLuc: inactive; NPC1 prom act: inconclusive; SMN2 splice up: inactive

What do the screens show for `CCOC(=O)C1CCN(c2ncnc3c2cnn3-c2ccccc2)CC1`?
FLuc counter: inconclusive; ELG1 genotox: inconclusive; Rab9 promoter act: inactive; KinaseGlo FLuc: inactive; NPC1 prom act: inactive; SMN2 splice up: inactive

Results for O=C(CSC1=NCCS1)Nc1ccc2ccccc2c1 ?
FLuc counter: 16.9µM; ELG1 genotox: inactive; Rab9 promoter act: inactive; KinaseGlo FLuc: inactive; NPC1 prom act: inactive

How did c1ccc(-c2cn3c4c(sc3n2)CCCC4)cc1 do in these assays?
FLuc counter: 0.15µM; ELG1 genotox: 0.082µM; Rab9 promoter act: 0.5µM; KinaseGlo FLuc: 11µM; NPC1 prom act: 0.45µM; SMN2 splice up: inconclusive

How did CCNC(=S)NNC(=O)c1ccoc1C do in these assays?
FLuc counter: inactive; ELG1 genotox: inactive; Rab9 promoter act: inactive; KinaseGlo FLuc: inactive; NPC1 prom act: inactive; SMN2 splice up: inactive

How did O=C(Nc1ccccc1Cl)c1ccc(Cl)cc1Cl do in these assays?
FLuc counter: 13µM; ELG1 genotox: inactive; Rab9 promoter act: inactive; KinaseGlo FLuc: inactive; NPC1 prom act: inactive; SMN2 splice up: inactive

How did CCOc1ccc(C(=O)Nc2ccc(CN3CCOCC3)cc2)cc1Br do in these assays?
FLuc counter: 13µM; ELG1 genotox: inactive; Rab9 promoter act: inactive; NPC1 prom act: inactive

How did N#C/C(=C\c1ccc(OCc2cccc(C(=O)O)c2)cc1)C(=O)NCc1ccco1 do in these assays?
FLuc counter: 30µM; ELG1 genotox: inconclusive; Rab9 promoter act: 0.1µM; NPC1 prom act: 0.35µM

How did Cc1nc(-c2ccccc2)sc1C(=O)O do in these assays?
FLuc counter: inconclusive; ELG1 genotox: inactive; Rab9 promoter act: inactive; KinaseGlo FLuc: inactive; NPC1 prom act: inactive; SMN2 splice up: inconclusive
